Source: PubChem BioAssay (EPA / NIEHS)
Several values for one entry are separate records, joined by “and”; a condition that tells them apart may be missing. Identical values can stand only once. Records with an inconclusive call do not appear. Some compounds were tested as several samples or in several runs, with calls that do not always agree. Activity calls are given as the source filed them. Rule for the calls: active = hit-call score of the fitted dose curve at least 0.9, where 1 is the maximum; inconclusive = response in the unintended direction; inactive = score below 0.9.

Tested on: not listed separately
Experiment: ATG_M_06_XSP2: Attagene TRANS-FACTORIAL Multi-Species (XSP2) HepG2 Assay for M06 Transcription Factor (Internal Marker) (AID 2283811);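 note: hits are increases in signal above the DMSO baseline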
Method: ATG_XSP2_multi-species_TRANS is a cell-based, multiplexed assay created by modifying the existing Attagene TRANS-FACTORIAL system to include a panel of nuclear receptors from some or all the following species: human (Homo sapiens), mouse (Mus musculus), frog (Xenopus laevis), zebrafish (Danio rerio), chicken (Gallus gallus), and turtle (Chrysemys picta). The ECOTOX-FACTORIAL format uses HepG2, a human liver cell line, with measurements taken at 24 hours after chemical dosing in a 24-well plate. Xsp2 included 3 nM 6-alpha-fluorotestosterone and 1.5 nM norgestrel to stimulate the androgen receptor.ATG_M_06_XSP2 is one of 29 assay components measured or calculated from the ATG_XSP2_multi-species_TRANS assay. It is designed to make measurements of mRNA induction, a form of inducible reporter, as detected with fluorescence intensity signals by Reverse transcription polymerase chain reaction (RT-PCR) and Capillary electrophoresis technology.This assay endpoint, ATG_M_06_XSP2, was analyzed in the positive analysis fitting direction relative to DMSO as the negative control and baseline of activity. Using a type of inducible reporter, measures of mRNA for gain-of-signal activity can be used to understand the background control at the transcription factor-level as they relate to the gene. Furthermore, this assay endpoint can be referred to as a secondary readout, because this assay has produced multiple assay endpoints where this one serves a background control function. To generalize the intended target to other relatable targets, this assay endpoint is annotated to the background measurement intended target family, where the subfamily is internal marker.
Human liver HepG2 cells are transiently transfected with multiple reporter transcription units (MRTUs) in 6-well plates using FuGene 6 reagent (Roche; 3 ml FuGene/1 mg DNA). The MRTU constructs are regulated by a cis-regulating element (promoter). […] A major difference between the CIS and TRANS system is that in CIS activities of endogenous TFs are measured, whereas the TRANS assay evaluates changes in activities of exogenous, chimeric NR-Gal4 proteins. […] At the end of 24 hour incubation, total RNA was isolated using TriZol reagent (Invitrogen). The isolated RNA is then reverse-transcribed using oligo(dT) primer and Mo-MLV reverse transcriptase (Invitrogen) with DNAse I (Ambion) treatment for 30 min. The one-tenth of the produced cDNA was amplified by PCR using Taq DNA polymerase (Invitrogen) and two reporter sequence-specific primers. The PCR products were fluorescently labeled by primer extension with 6-arboxyfluorescein (6-FAM) 5'-labeled reporter sequence-specific primer (2 min at 95 C, 20 s at 68 C and 10 min at 72 C) and these products were digested with 5U of HpaI (New England Biolabs) for 2h at 37 C. The fragments were purified using Qiaquick PCR columns (Qiagen), analyzed on an ABI 3130xL genetic analyzer (Applied Biosystems) with peak positions identified by using a set of X-rhodamine (ROX)-labeled MapMarker1000 molecular weight standards (BioVentures). The raw capillary electrophoresis data was processed using Attagraph software (Attagene).

outcome, inactive:
Oc1ccc2cc(SSc3ccc4cc(O)ccc4c3)ccc2c1, O=c1c(O)c(-c2ccc(O)cc2)oc2cc(O)cc(O)c12, OCc1cccc(Oc2ccccc2)c1, Clc1ccc(C(c2ccccc2Cl)C(Cl)Cl)cc1 (stereo not given), BrCc1cccc(Oc2ccccc2)c1, Cc1cc(=O)oc2cc(N(C)C)ccc12

Tested on: turtle Estrogen Receptor (ERa), gene 101933533
Experiment: ATG_trERa_XSP2: Attagene TRANS-FACTORIAL Multi-Species (XSP2) HepG2 Assay for turtle Estrogen Receptor (ERa) (AID 2283812);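 note: human HepG2 liver cells transiently expressing turtle ERa-Gal4 chimeric receptor; actives raise reporter signal above DMSO so AC50 reflects agonist activity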
Procedure, shortened: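 HepG2 cells transiently transfected with GAL4-UAS reporter units expressing turtle ERa-Gal4 chimera. Reporter mRNA measured after 24 h dosing by RT-PCR, fluorescent labelling and capillary electrophoresis; gain of signal fitted versus DMSO.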

AC50, active:
Oc1ccc2cc(SSc3ccc4cc(O)ccc4c3)ccc2c1 1.07 µM, O=c1c(O)c(-c2ccc(O)cc2)oc2cc(O)cc(O)c12 2.27 µM and 1.08 µM, OCc1cccc(Oc2ccccc2)c1 17.1 µM and 11.5 µM, CCCCC(CC)COC(=O)c1ccc(O)cc1 (stereo not given) 25.3 µM, Clc1ccc(C(c2ccccc2Cl)C(Cl)Cl)cc1 (stereo not given) 1.29 µM and 8.5 µM, BrCc1cccc(Oc2ccccc2)c1 15.9 µM and 18.2 µM, Cc1cc(=O)oc2cc(N(C)C)ccc12 49.9 µM

outcome, inactive:
Oc1ccc2cc(SSc3ccc4cc(O)ccc4c3)ccc2c1, Cc1cc(=O)oc2cc(N(C)C)ccc12
